From PubChem BioAssay (NCATS)
“And” between values parts separate entries of the source, which are not always exact repeats. Identical values can stand only once. Records with an inconclusive call do not appear. The source made the active and inactive calls. Unless noted, calls follow the shape of the dose curve; as a rule, active = well fitted curve in the direction sought with a large enough effect; inconclusive = small, poorly fitted or top-dose-only effect, or another doubt; inactive = no such curve, though single readings can be large; an effect the other way counts as inactive or inconclusive.

How the values were obtained:
[1] = target: Cytochrome P450 2D6 (Homo sapiens) (UniProt P10635); experiment: Cytochrome P450 family 2 subfamily D member 6 (CYP2D6) small molecule antagonists: luciferase biochemical (cell-free) qHTS assay (AID 1645840; active = well fitted curve in the direction sought with a large enough effect in the repeat runs; an effect the other way counts as inactive or inconclusive; also: nearly all actives have a fitted effect of over 55% in size; also: potency is read from the fitted curve at half-maximal effect; as to activity change, negative = inhibition: % is scaled to controls: 0 for no effect and ±100 for the full control effect)
Chain of Cytochrome P450 2D6 (Homo sapiens) (P10635 whole entry, looked up): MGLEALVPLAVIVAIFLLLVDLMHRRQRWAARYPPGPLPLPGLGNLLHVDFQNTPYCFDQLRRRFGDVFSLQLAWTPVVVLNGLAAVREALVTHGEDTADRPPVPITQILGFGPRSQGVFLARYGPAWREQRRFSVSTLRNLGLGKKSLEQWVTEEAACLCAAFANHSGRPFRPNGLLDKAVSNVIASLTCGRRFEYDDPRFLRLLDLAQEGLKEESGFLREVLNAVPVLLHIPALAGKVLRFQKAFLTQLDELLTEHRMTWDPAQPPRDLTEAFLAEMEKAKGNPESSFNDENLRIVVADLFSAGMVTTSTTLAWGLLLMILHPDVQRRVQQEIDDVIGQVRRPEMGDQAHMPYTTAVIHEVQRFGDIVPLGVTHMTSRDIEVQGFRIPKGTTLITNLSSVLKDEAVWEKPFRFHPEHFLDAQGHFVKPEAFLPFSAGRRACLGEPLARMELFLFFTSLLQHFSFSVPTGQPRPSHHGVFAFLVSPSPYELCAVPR
In short: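 P450-Glo CYP2D6 system: proluciferin substrate converted by enzyme to luciferin, read by luminescence proportional to activity. Enzyme-substrate mix with compound 10 min at room temperature, then NADPH regeneration 1 h before detection reagent.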

[2] = target: Cytochrome P450 2C9 (Homo sapiens) (UniProt P11712); experiment: Cytochrome P450 family 2 subfamily C member 9 (CYP2C9) small molecule antagonists: luciferase biochemical (cell-free) qHTS assay (AID 1645842; active = well fitted curve in the direction sought with a large enough effect in the repeat runs; an effect the other way counts as inactive or inconclusive; also: nearly all actives have a fitted effect of over 55% in size; also: potency is read from the fitted curve at half-maximal effect; as to activity change, negative = inhibition: % is scaled to controls: 0 for no effect and ±100 for the full control effect)
Chain of Cytochrome P450 2C9 (Homo sapiens) (P11712 whole entry, looked up): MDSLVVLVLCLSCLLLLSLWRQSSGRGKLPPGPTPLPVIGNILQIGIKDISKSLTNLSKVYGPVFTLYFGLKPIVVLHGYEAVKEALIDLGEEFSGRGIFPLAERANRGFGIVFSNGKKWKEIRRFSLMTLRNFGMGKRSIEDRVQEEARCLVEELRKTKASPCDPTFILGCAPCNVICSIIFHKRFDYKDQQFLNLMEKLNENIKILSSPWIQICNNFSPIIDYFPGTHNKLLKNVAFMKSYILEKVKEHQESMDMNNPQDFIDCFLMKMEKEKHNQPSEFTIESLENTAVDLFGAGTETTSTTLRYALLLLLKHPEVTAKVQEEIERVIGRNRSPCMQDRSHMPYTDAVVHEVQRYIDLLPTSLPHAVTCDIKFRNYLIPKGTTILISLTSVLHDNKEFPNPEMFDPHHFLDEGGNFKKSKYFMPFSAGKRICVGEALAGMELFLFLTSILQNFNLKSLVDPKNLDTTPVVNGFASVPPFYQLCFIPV
In short: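 P450-Glo CYP2C9 system: proluciferin substrate with enzyme in mix containing 0.4% BSA, 10 min at room temperature, then NADPH regeneration solution added and incubated 1 h at 37C. Detection reagent stopped reaction; luminescence read after 20 min as RLU.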

[3] = Primary qHTS for inhibitors of nuclear receptor binding SET domain protein 2 (NSD2) in an isogenic RCH-ACV NSD2 p.E1099K mutant (9B) (AID 1645876); also: nearly all actives have a fitted effect of over 70% in size; also: potency is read from the fitted curve at half-maximal effect
[4] = Primary qHTS for inhibitors of nuclear receptor binding SET domain protein 2 (NSD2) in an RCH-ACV wild type WT cells (2C) (AID 1645877); also: nearly all actives have a fitted effect of over 70% in size; also: potency is read from the fitted curve at half-maximal effect
[5] = target: Glutathione peroxidase 1 (Homo sapiens) (UniProt P07203); experiment: Primary qHTS Assay for Inhibitors of Recombinant Selenoprotein Glutathione Peroxidase 1 (GPX1) (AID 1845191); also: nearly all actives have a fitted effect of over 65% in size
Chain of Glutathione peroxidase 1 (Homo sapiens) (P07203 whole entry, looked up): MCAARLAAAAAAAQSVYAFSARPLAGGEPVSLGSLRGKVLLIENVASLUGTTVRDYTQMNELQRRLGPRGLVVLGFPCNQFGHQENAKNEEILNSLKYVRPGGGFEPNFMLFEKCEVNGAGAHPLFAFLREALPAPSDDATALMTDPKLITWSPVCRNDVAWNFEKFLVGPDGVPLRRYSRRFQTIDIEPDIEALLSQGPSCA
In short: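 GR-coupled readout: NADPH consumption tracked by fluorescence, ex 340/em 450 nm, at t=0 and after 15 min at RT. Final mix 10 nM GPX1, 1 mM GSH, 0.5 mM CHP, 0.5 mM NADPH, 100 nM GR, 0.01% BSA, following 30 min enzyme–compound preincubation.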

[6] = target: Catechol O-methyltransferase (Homo sapiens) (UniProt P21964); experiment: Confirmatory Screen for Target Class Profiling of Small Molecule Inhibitors of Methyltransferases (AID 1745852; calls by dose curve; also: potency is read from the fitted curve at half-maximal effect; as to activity change, negative = inhibition: % is scaled to controls: 0 for no effect and ±100 for the full control effect); conditions: MTase-Glo luminescence, SAH detection, recombinant enzyme; measured here: COMT max response; stronger effect = lower value
Chain of Catechol O-methyltransferase (Homo sapiens) (P21964 whole entry, looked up): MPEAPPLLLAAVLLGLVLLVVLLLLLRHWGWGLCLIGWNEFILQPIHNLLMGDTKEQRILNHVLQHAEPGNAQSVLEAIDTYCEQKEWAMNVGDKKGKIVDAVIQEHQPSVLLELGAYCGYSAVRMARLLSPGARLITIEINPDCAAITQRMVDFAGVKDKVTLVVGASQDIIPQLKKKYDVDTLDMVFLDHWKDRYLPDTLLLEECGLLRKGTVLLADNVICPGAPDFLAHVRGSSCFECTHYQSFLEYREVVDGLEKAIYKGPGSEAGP

[7] = target: Guanidinoacetate N-methyltransferase (Homo sapiens) (UniProt Q14353); experiment: as above; conditions: activity change, negative = inhibition: at 57.3 µM (top of the series) unless noted
[8] = target: Nicotinamide N-methyltransferase (Homo sapiens) (UniProt P40261); experiment: as above; conditions: MTase-Glo luminescence, SAH detection, recombinant enzyme; measured here: NNMT max response; stronger effect = lower value
Chain of Nicotinamide N-methyltransferase (Homo sapiens) (P40261 whole entry, looked up): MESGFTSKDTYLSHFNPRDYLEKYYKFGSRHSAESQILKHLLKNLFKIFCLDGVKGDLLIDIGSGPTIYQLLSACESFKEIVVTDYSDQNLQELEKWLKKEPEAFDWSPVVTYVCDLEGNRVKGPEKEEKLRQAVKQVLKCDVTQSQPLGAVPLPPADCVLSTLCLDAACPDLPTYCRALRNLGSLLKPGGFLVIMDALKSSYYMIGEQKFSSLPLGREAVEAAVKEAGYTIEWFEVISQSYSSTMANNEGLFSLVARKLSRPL

[9] = target: Phenylethanolamine N-methyltransferase (Homo sapiens) (UniProt P11086); experiment: as above; conditions: MTase-Glo luminescence, SAH detection, recombinant enzyme; measured here: PNMT max response; stronger effect = lower value
Chain of Phenylethanolamine N-methyltransferase (Homo sapiens) (P11086 whole entry, looked up): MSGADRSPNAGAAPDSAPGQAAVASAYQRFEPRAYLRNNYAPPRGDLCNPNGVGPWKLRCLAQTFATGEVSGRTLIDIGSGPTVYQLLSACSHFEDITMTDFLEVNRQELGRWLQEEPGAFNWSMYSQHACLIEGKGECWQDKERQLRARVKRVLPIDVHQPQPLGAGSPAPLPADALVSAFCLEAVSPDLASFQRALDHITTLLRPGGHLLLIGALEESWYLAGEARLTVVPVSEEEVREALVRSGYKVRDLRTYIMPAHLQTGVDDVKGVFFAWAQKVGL

[10] = NCATS anti-infectives library activity on HEK293 viability as a counter-qHTS vs the C. elegans viability qHTS (AID 1745854); also: potency is read from the fitted curve at half-maximal effect
In short: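 Cytotoxicity counter-screen to a worm viability qHTS: CellTiter-Glo luminescence read 10 min after reagent addition. Compounds (final up to 41.7 uM, a 1:5 dilution series) incubated 24 hr at 37C with 1,500 HEK293 cells per well; digitonin control.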

Compound	Potency [1]	Potency [2]	Potency [3]	Potency [4]	Potency [5]	activity [6] [%]	activity change, negative = inhibition [7] [%]	activity [8] [%]	activity [9] [%]	Potency [10]	Potency [7]
CC[C@@H](N)CNc1ccnc(-c2cc(-c3cnn(C)c3)ccc2O)n1	9.52 µM (active)	13.5 µM (active)	1.29 µM (active)	1.03 µM (active)	inactive	–	–	–	–	–	–
COc1c(Nc2ncc(Cl)c(N[C@H]3[C@@H](C(N)=O)[C@@H]4C=C[C@H]3C4)n2)ccc2c1CC[C@@H](N1CCOCC1)CC2	19 µM (active)	6.01 µM (active)	3.25 µM (active)	3.25 µM (active)	inactive	–	–	–	–	–	–
O=C(c1ccccc1)c1ccc2nc(NC(=O)c3csc(C4CCN(c5ncnc6ccsc56)CC4)n3)[nH]c2c1	inactive	9.52 µM (active)	3.25 µM (active)	4.59 µM (active)	inactive	-7.12	0.0948	-42	-13.7	10 µM (active)	–
CN(c1ccccc1CNc1nc(Nc2ccc3c(c2)CC(=O)N3)ncc1C(F)(F)F)S(C)(=O)=O	23.9 µM (active)	1.51 µM (active)	1.29 µM (active)	1.03 µM (active)	inactive	-5.57	-2.47	-47.3	-5.42	–	–
CS(=O)(=O)N(CC(=O)NCC1CC1)c1cc(C(F)(F)F)ccc1Cl	inactive	3.38 µM (active)	inactive	inactive	inactive	–	–	–	–	–	–
COc1cc2nc(N3CCC(N4CCCCC4)CC3)nc(NC3CCCCCC3)c2cc1OC	7.56 µM (active)	inactive	2.3 µM (active)	2.3 µM (active)	–	-39.3	–	-54.7	-35.6	–	42.9 µM (active)
CCNC(=O)Nc1ncc(-c2cc(-c3c(C)cc(OC)cc3C)nc(-c3cnccn3)n2)s1	8.49 µM (active)	3.79 µM (active)	inactive	inactive	inactive	–	–	–	–	–	–
CCN(CC)CCN(Cc1ccc(-c2ccc(C(F)(F)F)cc2)cc1)C(=O)Cn1c(SCc2ccc(F)cc2)nc(=O)c2c1CCC2	9.52 µM (active)	23.9 µM (active)	2.9 µM (active)	3.65 µM (active)	inactive	-2.67	0	-45.6	-1.88	–	–
CNC(=O)c1ccccc1Nc1nc(Nc2ccc(N3CCNCC3)cc2)ncc1Cl	inactive	6.01 µM (active)	0.103 µM (active)	inactive	inactive	-21.5	-14.2	-58.7	-30.9	–	–
CC1COC(Nc2ccc3ncnc(Nc4ccc(OCc5nccs5)c(Cl)c4)c3c2)=N1 (centres undefined)	10.7 µM (active)	10.7 µM (active)	16.3 µM (active)	12.9 µM (active)	inactive	–	–	–	–	–	–
COc1cc2nc(N3CCCC3)nc(NCCCCCN3CCCC3)c2cc1OC	4.77 µM (active)	inactive	4.59 µM (active)	5.15 µM (active)	–	-4.52	0.888	-30.1	-0.684	–	–
Cc1cc(OCc2nnc(SC3CCCC3)n2-c2cccnc2)ccc1-c1ccc(S(C)(=O)=O)cc1	inactive	8.49 µM (active)	0.817 µM (active)	1.45 µM (active)	inactive	–	–	–	–	11.2 µM (active)	–
CCO[C@@H]1OC(=O)C[C@@H]1NC(=O)[C@@H]1CCCN1C(=O)[C@@H](NC(=O)c1ccc(N)c(Cl)c1)C(C)(C)C	inactive	inactive	inactive	inactive	inactive	–	–	–	–	inactive	–
COc1ccc(C(=O)Nc2ncc(-c3ccc(C(=O)O)cc3)s2)cc1	inactive	10.7 µM (active)	1.63 µM (active)	1.84 µM (active)	inactive	–	–	–	–	–	–
CN(C)c1nc(NC2CCC(NCCc3ccc(Br)cc3OC(F)(F)F)CC2)nc2ccccc12 (centres undefined)	2.68 µM (active)	7.56 µM (active)	3.65 µM (active)	2.58 µM (active)	inactive	-10.3	-2.23	-85	-42.3	–	–
CC(C)[C@@](C)(O)[C@@H]1CN(c2nc(-c3[nH]nc4ncccc34)c(F)cc2Cl)CCN1	0.849 µM (active)	12 µM (active)	6.49 µM (active)	4.59 µM (active)	inactive	-69	–	-56.9	-65.1	–	27.1 µM (active)
NC(=O)c1cnc(NCCc2ccc(O)c(Cl)c2)nc1NCc1ccccc1	15.1 µM (active)	6.74 µM (active)	1.29 µM (active)	1.15 µM (active)	inactive	-29	–	-78.6	-25.9	–	27.1 µM (active)
CN(CCc1ccc(Nc2ncc(-c3cccnc3)s2)cc1)Cc1ccccc1	1.2 µM (active)	12 µM (active)	8.17 µM (active)	9.16 µM (active)	–	-0.695	0	-47.4	-13.5	–	–
CCS(=O)(=O)N1CCN(c2ccc(Nc3ncc(C(N)=O)c(NC4CC4)n3)cc2)CC1	inactive	19 µM (active)	230 nM (active) and 417 nM (active)	258 nM (active) and 417 nM (active)	inactive	-6.02	0	-70.8	-8.46	–	–
